Records with an inconclusive call do not appear. Calls of active or inactive are those of the source. Calls follow the shape of the dose curve; as a rule, active = well fitted inhibition curve with a large enough effect; inconclusive = small, poorly fitted or top-dose-only effect; inactive = flat fitted curve, though single readings scatter.

This experiment relates to CRL-7250. Put plainly: qHTS assay to identify novel small-molecules to repurpose for Merkel cell carcinoma treatment (AID 1296009). Also: nearly all actives have a fitted effect of over 60% in size. To be noted: MCC and control cell lines, CellTiter-Glo viability, 72 h; at 44.8 µM (top of the series) unless noted. In short, it runs like this:
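After compound transfer in DMSO, plates were kept 72 hr at 37 degree celsius. Luminescent ATP signal from CellTiter-Glo served as viability measure, normalized against DMSO and no-cell controls.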
On the technique in general: In qHTS, concentration-response curves come from the screen itself.
Consider `O=c1cc[nH]c(=O)[nH]1`, for which the molecule was classed as inactive.
As to `C=CCN1C[C@H](C(=O)N(CCCN(C)C)C(=O)NCC)C[C@@H]2c3cccc4[nH]cc(c34)C[C@H]21`, the molecule was classed as inactive.
In the case of `Nc1ccn([C@@H]2O[C@H](CO)[C@@H](O)C2O)c(=O)n1` (stereo partly specified), the molecule was classed as inactive.
Turning to `CS(=O)(=O)c1ccc([C@@H](O)[C@@H](CO)NC(=O)C(Cl)Cl)cc1`, the molecule was classed as inactive.
`CO/N=C(/C(=O)N[C@@H]1C(=O)N2C(C(=O)OCOC(=O)C(C)(C)C)=C(C)CS[C@H]12)c1csc(N)n1`: the molecule was called inactive.
`CCO/C([O-])=N/c1c[n+](N2CCOCC2)no1`: the molecule was classed as inactive.
In the case of `CC1(C)O[C@H]2CC(=O)OC[C@]23[C@H]2CC[C@@]4(C)[C@H](c5ccoc5)OC(=O)[C@H]5O[C@]54[C@]2(C)C(=O)C[C@@H]13`, the outcome was “inactive [at 17.4 µM]”.
For `Nc1cc(=O)[nH]c(N)n1`, the molecule was called inactive.
In the case of `CN1CCN(C(=O)C2CCCCC2)CC1`, the result was inactive.
In the case of `COc1cc(/C=C/C(N)=O)cc(OC)c1OC`, the outcome was inactive.
For `CC(C)Cn1cnc2c(N)nc3ccccc3c21`, the outcome was “inactive [at 17.4 µM]”.
For the molecule `OC[C@H]1O[C@H](O[C@]2(CCl)O[C@H](CCl)[C@@H](O)[C@@H]2O)[C@H](O)[C@@H](O)[C@H]1Cl`, the molecule was classed as inactive.
The value for `Cc1ccc(S(=O)(=O)NC(=O)NC2CCCCC2)cc1` was “inactive”; that for `NCCCC[C@H](N[C@@H](CCc1ccccc1)C(=O)O)C(=O)N1CCC[C@H]1C(=O)O` was “inactive”.
For the molecule `COc1ccc2c(c1)c(CC(=O)OC/C=C(\C)CC/C=C(\C)CCC=C(C)C)c(C)n2C(=O)c1ccc(Cl)cc1`, the outcome was inactive.
On to `Cc1[nH]cnc1-c1ccc(Cl)cc1`, for which the outcome was inactive.
The value for `Cc1c(N(C)CS(=O)(=O)O)c(=O)n(-c2ccccc2)n1C` was “inactive”; that for `NC(N)=NS(=O)(=O)c1ccc(N)cc1` was “inactive”; that for `Cc1c(C)c2c(c(C)c1O)CCC(C)(COc1ccc(CC3SC(=O)NC3=O)cc1)O2` (stereo unspecified) was “inactive”.
The result for `O=C(C1CCCCC1)N1CC(=O)N2CCCc3ccccc3C2C1` (stereo unspecified) reads “inactive”.
`CCOC(=O)Oc1ccc(CCNC(=O)[C@H](CCSC)NC(C)=O)cc1OC(=O)OCC`: the molecule was called inactive.
The value for `CC(C)(C)NCC(O)COc1ccc(NC(=O)NC2CCCCC2)cc1` (stereo unspecified) was “inactive”; that for `OC[C@H]1O[C@@H]2O[C@H]3[C@H](O)[C@@H](O)[C@@H](O[C@H]4[C@H](O)[C@@H](O)[C@@H](O[C@H]5[C@H](O)[C@@H](O)[C@@H](O[C@H]6[C@H](O)[C@@H](O)[C@@H](O[C@H]7[C@H](O)[C@@H](O)[C@@H](O[C@H]8[C@H](O)[C@@H](O)[C@@H](O[C@H]1[C@H](O)[C@H]2O)O[C@@H]8CO)O[C@@H]7CO)O[C@@H]6CO)O[C@@H]5CO)O[C@@H]4CO)O[C@@H]3CO` was “inactive”.
`O=C(O)c1ccc[n+]([O-])c1`: the outcome was inactive.
For `COc1ccc2cc1Oc1cc3c(cc1OC)CC[N+](C)(C)[C@H]3Cc1ccc(cc1)Oc1c(OC)c(OC)cc3c1[C@@H](C2)[N+](C)(C)CC3`, the result was inactive.
The value for `CO[C@@]1(NC(=O)Cc2cccs2)C(=O)N2C(C(=O)O)=C(COC(N)=O)CS[C@@H]21` was “inactive”; that for `Cc1cc(CC(=O)O)c(C)n1-c1ccc(Cl)cc1` was “inactive”.
The value for `CC(C)(C)C(=O)Oc1ccc(S(=O)(=O)Nc2ccccc2C(=O)NCC(=O)O)cc1` was “inactive”; that for `Cc1cc2nc3c(=O)[nH]c(=O)nc-3n(C[C@H](O)[C@H](O)[C@H](O)CO)c2cc1C` was “inactive [at 17.4 µM]”.
On to `CS(=O)(=O)c1ccc([C@@H](O)[C@@H](CF)NC(=O)C(Cl)Cl)cc1`, for which the outcome was inactive.
Take `O=C(O)c1cc(=O)[nH]c(=O)[nH]1`: the outcome was inactive.
The value for `CC(=O)CC(c1ccccc1)c1c(O)c2ccccc2oc1=O` (stereo unspecified) was “inactive”.
On to `CCN1CCN(C(=O)N[C@@H](C(=O)N[C@@H]2C(=O)N3[C@@H]2SC(C)(C)[C@H]3C(=O)O)c2ccccc2)C(=O)C1=O`, for which the call was inactive.
`CCn1cc(C(=O)O)c(=O)c2cc(F)c(N3CCNC(C)C3)c(F)c21` (stereo unspecified): the molecule was classed as inactive.
The result for `O=C(O)Cn1c(=O)n(Cc2ccc(Br)cc2F)c(=O)c2ccc(Cl)cc21` reads “inactive”.
The value for `CC(=O)[C@H]1CC[C@H]2[C@@H]3C[C@H](C)C4=CC(=O)CC[C@]4(C)[C@H]3[C@@H](O)C[C@]12C` was “inactive”.

These data come from PubChem BioAssay (NCATS).
